The text below walks through data of publication PMC9838217, “Structure of SALL4 zinc finger domain reveals link between AT-rich DNA binding and Okihiro syndrome”.

Common to all, as to assay: HT-SELEX; high values mean tight binding
Details in all cases: protein: recombinant; vector His6-GST; dsDNA, one strand shown

Experiment [1] concerns the target T1, SALL4 ZFC4 WT (HT-SELEX) (Mus musculus, UniProt Q8BX22 870-940).
T1 sequence: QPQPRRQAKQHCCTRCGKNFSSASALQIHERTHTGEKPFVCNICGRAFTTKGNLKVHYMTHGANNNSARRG
The method in brief:
(§1)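 Residues 870–940 of mouse SALL4, forming zinc finger cluster 4, were expressed recombinantly, purified, and 1 µg was incubated with library DNA (1.5 µg first cycle, 200 ng later) in 100 µl of 10 mM Tris–HCl pH 7.5, 50 mM NaCl, poly(dI-dC) and DTT for 10 min at room temperature. Washed Ni2+ bead-captured complexes were PCR-amplified and reselected for up to 6 cycles in triplicate, and the products were sequenced on MiSeq and scanned for 6-mers. Binding signal is the fold change in each canonical k-mer's read fraction compared with the initial random library.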

Experiment [2] concerns the target T2, SALL4 ZFC4 R900W (HT-SELEX) (Mus musculus, UniProt Q8BX22 870-940, R900W).
T2 sequence: T1 sequence with R31W
The method in brief:
as §1

The target of experiment [3] is T3, SALL4 ZFC4 G921D (HT-SELEX) (Mus musculus, UniProt Q8BX22 870-940, G921D).
T3 sequence: T1 sequence with G52D
The method in brief: as §1

Residue numbers refer to the chain shown, from its start.

As for CCATGC, the binding signal in experiment [1] came to 0.345 ± 0.0259 fold-change vs cycle 0; in experiment [2], 0.399 ± 0.0174 fold-change vs cycle 0; in experiment [3], 0.514 ± 0.0663 fold-change vs cycle 0.
Consider CGCTAA, for which the binding signal in experiment [1] worked out at 0.488 ± 0.0307 fold-change vs cycle 0; in experiment [2], 0.562 ± 0.0185 fold-change vs cycle 0; in experiment [3], 0.667 ± 0.039 fold-change vs cycle 0.
On to TACGTA, for which the binding signal in experiment [1] amounted to 1.26 ± 0.0297 fold-change vs cycle 0; in experiment [2], 1.33 ± 0.109 fold-change vs cycle 0; in experiment [3] it was 1.23 ± 0.0963 fold-change vs cycle 0.
For the sequence AACGGA, the results for the binding signal in experiment [1], in experiment [2] and in experiment [3] were 0.714 ± 0.0406 fold-change vs cycle 0, 0.846 ± 0.0545 fold-change vs cycle 0 and 0.859 ± 0.0492 fold-change vs cycle 0, respectively.
For the sequence AGACCA, the figures for the binding signal in experiment [1], in experiment [2] and in experiment [3] were 0.701 ± 0.0172 fold-change vs cycle 0, 0.823 ± 0.0201 fold-change vs cycle 0 and 0.91 ± 0.0215 fold-change vs cycle 0, respectively.
As to CATTGG, the values for the binding signal in experiment [1], in experiment [2] and in experiment [3] were 0.754 ± 0.0443 fold-change vs cycle 0, 0.867 ± 0.0514 fold-change vs cycle 0 and 0.924 ± 0.0186 fold-change vs cycle 0, respectively.
Regarding ATAGTC, the binding signal in experiment [1] came out at 1.25 ± 0.0415 fold-change vs cycle 0; in experiment [2], 1.31 ± 0.0594 fold-change vs cycle 0; in experiment [3], 1.33 ± 0.0589 fold-change vs cycle 0.
For CCTACC the same measures were 0.45 ± 0.0245 fold-change vs cycle 0, 0.53 ± 0.00975 fold-change vs cycle 0 and 0.625 ± 0.0741 fold-change vs cycle 0.
For AACCTG the same measures were 0.802 ± 0.0637 fold-change vs cycle 0, 0.917 ± 0.053 fold-change vs cycle 0 and 0.952 ± 0.0288 fold-change vs cycle 0.
Consider CAAAGC, for which the binding signal in experiment [1] came out at 0.565 ± 0.00649 fold-change vs cycle 0; in experiment [2] it was 0.654 ± 0.0334 fold-change vs cycle 0; in experiment [3] it was 0.761 ± 0.0246 fold-change vs cycle 0.
As for AGGCAT, the binding signal in experiment [1] stood at 0.627 ± 0.0329 fold-change vs cycle 0; in experiment [2], 0.715 ± 0.0142 fold-change vs cycle 0; in experiment [3] it was 0.816 ± 0.0443 fold-change vs cycle 0.
Take ATAACG: the binding signal was determined as 1.39 ± 0.0783 fold-change vs cycle 0 in experiment [1], 1.3 ± 0.0579 fold-change vs cycle 0 in experiment [2] and 1.23 ± 0.0819 fold-change vs cycle 0 in experiment [3].
Turning to ATATTA, the binding signal in experiment [1] came to 4.97 ± 0.422 fold-change vs cycle 0; in experiment [2] it was 2.59 ± 0.139 fold-change vs cycle 0; in experiment [3], 2.22 ± 0.236 fold-change vs cycle 0.
On to GCTTAA, for which the binding signal amounted to 1.02 ± 0.0584 fold-change vs cycle 0 in experiment [1], 1.15 ± 0.0607 fold-change vs cycle 0 in experiment [2] and 1.12 ± 0.048 fold-change vs cycle 0 in experiment [3].
As to TATGGA, the binding signal in experiment [1] was 1.65 ± 0.0906 fold-change vs cycle 0; in experiment [2], 1.46 ± 0.0813 fold-change vs cycle 0; in experiment [3] it was 1.37 ± 0.0965 fold-change vs cycle 0.
For ATTCAA the same measures were 1.94 ± 0.125 fold-change vs cycle 0, 1.97 ± 0.115 fold-change vs cycle 0 and 1.79 ± 0.158 fold-change vs cycle 0.
Take ATCAAA: the binding signal turned out to be 1.96 ± 0.105 fold-change vs cycle 0 in experiment [1], 1.83 ± 0.114 fold-change vs cycle 0 in experiment [2] and 1.69 ± 0.154 fold-change vs cycle 0 in experiment [3].
On to ACGAGT, for which the binding signal in experiment [1] turned out to be 0.767 ± 0.0224 fold-change vs cycle 0; in experiment [2], 0.897 ± 0.033 fold-change vs cycle 0; in experiment [3], 0.922 ± 0.0421 fold-change vs cycle 0.
In the case of CCTCCC, the values for the binding signal in experiment [1], in experiment [2] and in experiment [3] were 0.317 ± 0.0293 fold-change vs cycle 0, 0.372 ± 0.0347 fold-change vs cycle 0 and 0.467 ± 0.0525 fold-change vs cycle 0, respectively.
For AGGGAG the same measures were 0.59 ± 0.0373 fold-change vs cycle 0, 0.667 ± 0.0517 fold-change vs cycle 0 and 0.737 ± 0.0368 fold-change vs cycle 0.
As for AGCCAA, the binding signal was found to be 0.49 ± 0.0194 fold-change vs cycle 0 in experiment [1], 0.55 ± 0.00629 fold-change vs cycle 0 in experiment [2] and 0.698 ± 0.0739 fold-change vs cycle 0 in experiment [3].
Regarding AACCGA, the binding signal is 0.657 ± 0.0177 fold-change vs cycle 0 in experiment [1], 0.7295 ± 0.00455 fold-change vs cycle 0 in experiment [2] and 0.812 ± 0.0455 fold-change vs cycle 0 in experiment [3].
For the sequence CCTCAG, the values for the binding signal in experiment [1], in experiment [2] and in experiment [3] were 0.494 ± 0.0292 fold-change vs cycle 0, 0.591 ± 0.0293 fold-change vs cycle 0 and 0.666 ± 0.0425 fold-change vs cycle 0, respectively.
ATTTCC: the binding signal is 1.33 ± 0.0842 fold-change vs cycle 0 in experiment [1], 1.28 ± 0.0652 fold-change vs cycle 0 in experiment [2] and 1.25 ± 0.0764 fold-change vs cycle 0 in experiment [3].
For ATCTGC the same measures were 0.624 ± 0.0226 fold-change vs cycle 0, 0.711 ± 0.0187 fold-change vs cycle 0 and 0.798 ± 0.0337 fold-change vs cycle 0.
Regarding CATGTC, the binding signal is 0.763 ± 0.0529 fold-change vs cycle 0 in experiment [1], 0.908 ± 0.0423 fold-change vs cycle 0 in experiment [2] and 0.939 ± 0.0158 fold-change vs cycle 0 in experiment [3].
On to AACCCT, for which the binding signal in experiment [1] is 0.85 ± 0.042 fold-change vs cycle 0; in experiment [2], 0.958 ± 0.0297 fold-change vs cycle 0; in experiment [3], 0.971 ± 0.0387 fold-change vs cycle 0.
Consider AAGCTT, for which the binding signal in experiment [1] stood at 1.18 ± 0.0611 fold-change vs cycle 0; in experiment [2], 1.27 ± 0.0133 fold-change vs cycle 0; in experiment [3], 1.24 ± 0.0566 fold-change vs cycle 0.
As for AAGGCT, the binding signal in experiment [1] is 0.61 ± 0.0387 fold-change vs cycle 0; in experiment [2], 0.726 ± 0.0643 fold-change vs cycle 0; in experiment [3] it was 0.8372 ± 0.00507 fold-change vs cycle 0.
Consider ATATAC, for which the binding signal in experiment [1] turned out to be 2.19 ± 0.164 fold-change vs cycle 0; in experiment [2], 1.98 ± 0.103 fold-change vs cycle 0; in experiment [3], 1.78 ± 0.131 fold-change vs cycle 0.
